# Assay outcomes as filed in PubChem.
# Hits are enriched below; roughly 1% of the tested compounds scored in any of these assays.
# FadD28 FP inh: blocks FadD28 binding to the bisubstrate probe; AID 588549; inhibition, % at 12.5 µM; fluorescence polarization; actives 0.22% (n = 360,000); in the data active = inhibition above about 8.5%, passing the limit was not always enough
# TcdB GH inh: blocks C. difficile toxin B glycohydrolase activity; P18177; TcdB glycohydrolase enzymatic assay, plate reader; inhibition, % at 9.99 µM; actives 0.24% (n = 350,000); in the data active = inhibition above about 10%
# PrP 5UTR inh: inhibition of PrP 5' UTR reporter expression; actives 0.35% (n = 340,000); inhibition, % (test concentration not listed); cell-based PrP 5' UTR mRNA reporter, plate reader; in the data active = inhibition above about 52%; note: 0 = median of the neutral control wells
# Mtb hypoxia inh: reduces hypoxia-regulated biosensor signal in M. tuberculosis. M. tuberculosis hypoxia-regulated fluorescent reporter, fluorescence. fluorescence inhibition, % (concentration not given with the values). actives 0.1% (n = 300,000). AID 1159583; in the data active = fluorescence inhibition mostly above about 23%, no sharp cut-off; inactive = mostly below about 17%
# BioA inh: blocks M. tuberculosis BioA enzyme activity | purified M. tuberculosis BioA enzyme, plate reader | inhibition, % at 9.99 µM | actives 0.096% (n = 360,000); in the data active = inhibition above about 40%
# SSB-PriA inh: inhibitors of Klebsiella pneumoniae PriA binding to SSB C-terminal tail; AlphaScreen SSBct-PriA binding, biotinylated peptide; inhibition, % at 33 µM; actives 0.6% (n = 430,000); AID 1272365; in the data active = inhibition mostly above about 37%, no sharp cut-off; inactive = mostly below about 20%;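 note: plate controls were negative control peptide for no effect and reference peptide for full effect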
# PrP UTR cherry: prion 5' UTR mRNA inhibition, cherry-pick retest; shares compounds with PrP 5UTR inh; cell-based prion protein 5' UTR reporter, plate reader; inhibition, % at 2.5 µM; actives 48% (n = 1,100); AID 504592; in the data active = inhibition above about 54%
# * = called active by the depositor; i = inactive; · = no result given.
SMILES,FadD28 FP inh,TcdB GH inh,PrP 5UTR inh,Mtb hypoxia inh,BioA inh,SSB-PriA inh,PrP UTR cherry
O=[N+]([O-])c1cccc(C=NNc2ccc3ccccc3n2)c1O,-3,1,56*,·,·,7,37
CC(C)c1nnc(NC(=O)CSc2nnc(NC(=O)c3c(F)cccc3F)s2)s1,-3,0,79*,12,0,-2,-2
O=C(CCS(=O)(=O)Cc1ccccc1)N1CCN(c2ccc([N+](=O)[O-])cc2)CC1,-4,2,80*,8,16,3,-7
Cc1nn(CCCC(=O)Nc2cccnc2Cl)c(C)c1[N+](=O)[O-],-3,1,52*,-4,1,1,-10
O=C(NCC1CCN(c2ccncc2)CC1)Nc1c(F)cccc1F,·,·,·,·,·,-7,·
O=C(COC(=O)c1ccc(Cl)nc1)Nc1ccc2c(c1)CCC2,2,0,-26,22,-2,-11,·
O=C(Nc1ccccc1)[C@H]1[C@H](CO)[C@H]2Cn3c(ccc(C4=CCCC4)c3=O)[C@H]2N1Cc1cocn1,·,0,·,·,3,·,·
CN=c1scc(-c2ccccc2F)n1/N=C/c1ccc[nH]1,0,-3,92*,·,·,·,91*
CC1=C(C(=O)OCc2ccccc2)C(c2cccs2)NC(=O)N1CCCC(=O)O (stereo unspecified),-2,1,-5,-11,-1,-3,·
Cc1ccc(C(=O)Nc2ccc3ncccc3c2)cc1,-1,0,56*,-6,·,5,31
CCCC(C(=O)NC1CCCC1)N(Cc1ccc2c(c1)OCO2)C(=O)c1snc(C(N)=O)c1N (stereo unspecified),0,·,-16,0,-1,-8,·
O=C(C1CC(=O)N(c2ccc3c(c2)OCCO3)C1)N1CCN(Cc2ccccc2F)CC1 (stereo unspecified),-3,1,86*,16,2,-8,-9
O=C(CN(Cc1ccccc1)C(=O)CCC(=O)Nc1ccccn1)NCc1ccc(F)cc1,-1,-2,-16,-2,-1,-4,·
O=C1C=C(c2ccc(O)cc2)C[C@@H](c2ccc3c(c2)OCO3)C1,-7,1,67*,·,1,-2,2
Cc1ccc(Sc2c(CO)c(-c3ccccc3)nn2C)cc1,-3,1,73*,-8,·,-11,84*
Nc1ccc(Cn2ccc3c4c(N)nc(N)nc4ccc32)cc1,-3,0,62*,·,·,32,-11
c1ccc(-c2ccccn2)nc1,1,0,-5,5,-1,7,·
CCOc1ccc(CN2C(=O)c3ccccc3Sc3ccc(C(=O)NCCCN4CCOCC4)cc32)cc1,-2,1,8,8,-1,9,·
O=C1C(=C2SCCCS2)CC/C1=C\c1ccc(F)cc1,-2,·,84*,24,·,-7,84*
COc1ccc(Cl)c2sc(N(CCCn3ccnc3)C(=O)c3cccc(F)c3)nc12,·,·,·,·,·,25,·
COc1ccc(/C=C/CN2CCN(Cc3ccccc3)C(CCO)C2)cc1 (stereo unspecified),-4,1,76*,2,·,0,-57
O=C(NC(=S)Nn1cnnc1)c1ccc(F)cc1Cl,-3,1,-21,-9,-1,0,·
Cc1c(C)c2ccc(OCC(=O)Nc3ccccn3)c(C)c2oc1=O,-1,1,93*,·,13,2,94*
NC(=O)c1nsc(C(=O)N(CC(=O)NCc2ccc3c(c2)OCO3)C2CCCC2)c1N,-3,·,76*,·,0,-1,-16
C[C@@H]1CN([C@H](C)CO)C(=O)c2cccc(NS(=O)(=O)c3cn(C)cn3)c2O[C@@H]1CN(C)C(=O)Nc1ccc(C(F)(F)F)cc1,·,2,·,·,1,·,·
SMILES,FadD28 FP inh,TcdB GH inh,PrP 5UTR inh,Mtb hypoxia inh,BioA inh,SSB-PriA inh,PrP UTR cherry
O=C(NN=Cc1ccc(O)c(O)c1)c1cc(-c2ccccc2)nc2ccccc12,·,·,·,11,·,14,·
NC(Cc1ccc(O)cc1)c1cn([C@@H](CCC(=O)O)C(=O)N2CCNCC2)nn1 (stereo partly specified),-2,2,64*,·,1,-4,-2
C[C@@H]1CN([C@@H](C)CO)C(=O)c2cccc(NC(=O)Nc3ccc(F)cc3)c2O[C@@H]1CN(C)Cc1ccc(C(F)(F)F)cc1,·,0,·,·,0,·,·
CS(=O)(=O)Nc1ccccc1C(=O)NCC1(N2CCCCC2)CCCCC1,-1,1,67*,-5,·,4,-4
COc1cc2nc(NCC3CCCO3)n3nc(-c4cccnc4)nc3c2cc1OC (stereo unspecified),-5,·,-18,4,·,-20,·
O=C(N/N=C/c1ccsc1)C1CC1,-2,1,-19,·,·,·,·
COC(=O)C1=C(c2ccccc2OCc2ccccc2)C[C@@H]2CC[C@H]1N2C(=O)NCCc1ccc(F)cc1,-6,3,58*,·,2,9,2
Cc1ccc(NC(=O)O/N=C/c2c(C)nn(C(C)(C)C)c2C)cc1Cl,0,0,88*,·,10,i,87*
CNc1oc(/C=C/c2ccccc2)nc1C#N,0,·,-105,11,·,5,·
CC(=O)Nc1ccc(SCC(=O)c2cc(C)n(-c3ccccc3F)c2C)cc1,-6,·,68*,-2,3,20,21
Cc1nc2c(ccc3c([N+](=O)[O-])cccc32)c(C)c1C,1,3,71*,3,-1,11,-53
COc1cccc(/C=N/Nc2ccc([N+](=O)[O-])cn2)c1O,0,1,58*,·,3,·,48
Oc1ccccc1-c1ccn[nH]1,-1,1,-26,8,-1,9,·
COc1ccc(C(=O)Nc2ccc3ncccc3c2)cc1,-5,1,-19,10,21,4,·
Cc1nc2c(-c3ccccc3)cnn2c(N)c1-c1ccccc1,1,0,65*,1,-2,-18,10
O=C(CC1SC(N2CCCCC2)=NC1=O)Nc1ccc(C(=O)O)cc1 (stereo unspecified),0,-3,-29,13,-2,6,·
COC(=O)c1c(Cl)c2n3ccccc3c(C)c(-c3ccccc3)c-2c1C(=O)OC,0,-12,-5,9,-5,-4,·
CCCC(=O)Nc1cc(C)nn1-c1nc(CC)cc(=O)[nH]1,·,·,·,·,·,33,·
Cc1cc(C)c2sc(N(CCN(C)C)C(=O)c3cccs3)nc2c1,·,·,·,·,·,8,·
